Only some compounds are listed: those with a hit (about 1.6% of all), similar ones and a draw of the others.
NLRP3 yeast inh – blocks the NALP3 inflammasome reconstituted in yeast | 330,000 tested, 0.39% active | AID 2825 | inhibition, % at 10 µM | Yeast reconstituted NLRP3/ASC/caspase-1, beta-gal luminescence, 24 h;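 active means inhibition of 50% or more; inactive means inhibition below 50%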
Yeast superoxide – caloric restriction mimetics inhibiting age-related superoxide in yeast; AID 2690; 330,000 tested, 0.18% active; superoxide response (% of plate mean), % at 10 µM; S. cerevisiae aged cells, superoxide DHE fluorescence; stronger effect = lower value;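 active means superoxide response under a set limit, about three screen SD below normal, cut at about 65% in these data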;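 further: yeast aged for seven days with compound at 30 °C before DHE staining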
V-ATPase pH – yeast V-ATPase proton transport regulation by pHLuorin; S. cerevisiae, pHLuorin cytosolic pH fluorescence; 350,000 tested, 0.37% active; response, % at 10 µM; in the data active means response mostly above about 7.3%, no sharp cut-off; inactive means mostly below about 5.4%; further: actives read high
PERK inhibitor – human PERK inhibition, primary cell-based screen. inhibition, % at 5.6 µM. Q9NZJ5. CHO PERK-DD fusion, SEAP luminescence translation reporter. 220,000 tested, 0.17% active;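 active means inhibition above the mean inhibition of all tested compounds plus 3 SD, set separately per screening campaign, cut at about 2.9% in these data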;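 further: PERK kinase domain activated by AP20187 dimerizer at 100 nM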
Rce1 inh – inhibitors of yeast Ras-converting enzyme; Q03530; yeast membranes, quenched prenylated peptide cleavage fluorescence; calls only; 290,000 tested, 0.27% active;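 active means fall in fluorescence gain of 50% or more versus controls, with final raw signal at or below 3038400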
Target sequence (Q03530 whole entry, looked up): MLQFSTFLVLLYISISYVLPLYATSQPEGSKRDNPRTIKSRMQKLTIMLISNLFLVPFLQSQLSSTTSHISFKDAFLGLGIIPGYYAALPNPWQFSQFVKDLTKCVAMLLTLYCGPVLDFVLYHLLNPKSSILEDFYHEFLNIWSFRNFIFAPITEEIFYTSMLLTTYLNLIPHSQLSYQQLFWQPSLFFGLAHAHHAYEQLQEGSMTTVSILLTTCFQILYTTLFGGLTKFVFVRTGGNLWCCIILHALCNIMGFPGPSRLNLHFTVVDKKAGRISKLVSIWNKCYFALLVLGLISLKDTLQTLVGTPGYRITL
NALP1 yeast inh – blocks the NALP1 inflammasome reconstituted in yeast | S. cerevisiae NALP1/ASC/caspase-1 growth, X-gal OD620, 72 h | 280,000 tested, 0.61% active | inhibition, % at 10 µM | AID 2071; in the data active means inhibition mostly above about 24%, no sharp cut-off; inactive means mostly below about 32%
Each line names hits and unclear results; the compound was inactive in the other large screens.

CCc1ccc(S(=O)(=O)NCc2ccc(N3CCN(C)CC3)cc2)cc1	none (no result: Rce1 inh)
COc1ccc(CN(C)C(=O)c2ccc(NC(=O)CC3SC(N4CCCCC4)=NC3=O)cc2)c(OC)c1 (stereo unspecified)	none (no result: NLRP3 yeast inh, Yeast superoxide, PERK inhibitor, Rce1 inh, NALP1 yeast inh)
C/C(CC1(O)C(=O)Nc2ccccc21)=N\O (stereo unspecified)	Rce1 inh active
COCCCN1C(=O)C(=O)/C(=C(/O)c2ccc(OC)cc2)C12C(=O)N(C)c1ccccc12 (stereo unspecified)	NALP1 yeast inh 39
COc1ccc(-c2nc(-c3cccc(C)c3)no2)cc1OC	none
CCCNC(=O)c1nnsc1S(=O)(=O)c1ccc(Cl)cc1	NALP1 yeast inh 104.1 (no result: Yeast superoxide, Rce1 inh)
CCOC(=O)c1ccc(N=c2sc(C(=O)OC)cc(=O)n2C2CC2)cc1	PERK inhibitor 3.1 (no result: NALP1 yeast inh)
O=Cc1ccc([B-](F)(F)F)s1	none (no result: NLRP3 yeast inh, Yeast superoxide, PERK inhibitor, Rce1 inh, NALP1 yeast inh)
C=CCN(c1ccc(F)cc1)S(=O)(=O)c1cc(C(=O)NC2CC2)ccc1Cl	none (no result: NLRP3 yeast inh, Yeast superoxide, PERK inhibitor, Rce1 inh, NALP1 yeast inh)
CCCn1c(O)c(N=NC(=O)CNC(=O)Cc2ccc(OC)cc2)c2ccccc21	Rce1 inh active (no result: PERK inhibitor)
COc1ccc(C[C@H]2c3cc(O)c(OC)cc3CC[N+]2(C)[O-])cc1O (stereo partly specified)	Rce1 inh active (no result: PERK inhibitor)
COc1cc(OC)c(C(=O)c2ccccc2[N+](=O)[O-])c(OC)c1	none (no result: NLRP3 yeast inh, Yeast superoxide, PERK inhibitor, Rce1 inh, NALP1 yeast inh)
CC(=O)Nc1cc(N2C(=O)CCC2=O)ccc1Cl	none
Cc1ccc(NC(=O)c2nc[nH]c2C(=O)N(C)CCO)cc1	none (no result: NLRP3 yeast inh, Yeast superoxide, PERK inhibitor, Rce1 inh, NALP1 yeast inh)
COc1ccc(Cl)cc1C(=O)Nc1ccc2c(c1)OCCO2	none (no result: PERK inhibitor)
NCCCCCc1nnc(SCC(=O)c2ccc(Cl)cc2)o1	none
CC(NC(=O)c1ccco1)C(=O)N1CCc2ccccc2C1 (stereo unspecified)	NALP1 yeast inh 43
Cc1cc(C)nc(Sc2ccc([N+](=O)[O-])cc2[N+](=O)[O-])n1	none
Cc1ccc(F)cc1NC(=O)COC(=O)C1CC2CCCC(C1)C2=O (stereo unspecified)	none (no result: NLRP3 yeast inh, Yeast superoxide, PERK inhibitor, Rce1 inh, NALP1 yeast inh)
Cc1ccc(C(=O)OCC(=O)NCCc2ccc(F)cc2)cc1S(=O)(=O)N1CCOCC1	none (no result: PERK inhibitor, Rce1 inh, NALP1 yeast inh)
CNC[C@@H]1OCc2ccccc2-c2c(n(C)c3ccccc23)C(=O)N([C@H](C)CO)C[C@H]1C	none (no result: NLRP3 yeast inh, Yeast superoxide, PERK inhibitor, Rce1 inh, NALP1 yeast inh)
CCCCNC(=S)N=Nc1c(O)n(Cc2ccccc2)c2ccccc12	Rce1 inh active
CC(=O)Nc1ncnc2c1c(-c1ccc(Cl)cc1)nn2C(C)(C)C	NALP1 yeast inh 42
CCOc1cc(CNC2CCCC2)cc(Cl)c1OCc1ccc(F)cc1	NALP1 yeast inh 96.6
CCC1CC(C)(C(=O)Nc2ccc(S(N)(=O)=O)cc2)OC1=O (stereo unspecified)	PERK inhibitor 2.9
O=C(CCc1nc(-c2ccccc2)c(-c2ccccc2)o1)OCc1ccc(Cl)cc1	NALP1 yeast inh 37
O=C1NC(Cc2ccccc2)c2nc3ccc(F)cc3c(=O)n2-c2cc(Cl)ccc21 (stereo unspecified)	none (no result: V-ATPase pH, PERK inhibitor, Rce1 inh, NALP1 yeast inh)
COc1cc(C=CC(=O)N2CCN(CC(=O)N3CCCC3)CC2)cc(OC)c1OC	none (no result: NLRP3 yeast inh, Yeast superoxide, PERK inhibitor, Rce1 inh, NALP1 yeast inh)
CCCCN1C(=O)C(CC(=O)NC2CCCCC2)CC(C(=O)N(C(C)C)C(C)C)=C1C (stereo unspecified)	none (no result: NLRP3 yeast inh, Yeast superoxide, PERK inhibitor, Rce1 inh, NALP1 yeast inh)
COc1ccc(OC)c(C2=NOC(C(=O)Nc3cc(C)on3)C2)c1 (stereo unspecified)	NALP1 yeast inh 34
O=C(CCc1nc(-c2ccccc2F)no1)Nc1ccc(Oc2ccccc2)cc1	NALP1 yeast inh 40.9
CC(=O)Nc1nonc1-c1ccccc1	PERK inhibitor 3.2
COc1ccc(-c2cc(C(F)F)n3ncc(C(=O)Nc4cc(C)on4)c3n2)cc1	NALP1 yeast inh 42.9 (no result: Rce1 inh)
Cc1ccc(C(=O)OCC(=O)NC(C)C)cc1S(=O)(=O)N1CCOCC1	NALP1 yeast inh 24
CCOc1ccc(S(=O)(=O)Nc2cccc(N(C)S(C)(=O)=O)c2)cc1	NALP1 yeast inh 41.7
COc1ccc(NC2CCCN(C(=O)c3ccc(C(C)=O)cc3)C2)cc1 (stereo unspecified)	none (no result: PERK inhibitor)
O=C(CSc1nnc(CNC(=O)c2c(F)cccc2F)o1)NCc1ccc2c(c1)OCO2	none (no result: NLRP3 yeast inh, Yeast superoxide, PERK inhibitor, Rce1 inh, NALP1 yeast inh)
COc1cccc2c(=O)c(C(=O)O)c[nH]c12	Rce1 inh active
CCCCCCCCn1cc(C(C)=O)c(=O)[nH]c1=O	none
C[C@H]1CN(c2ccccc2)C(=O)[C@@H]1CC(=O)Nc1ccccc1	none (no result: NLRP3 yeast inh, Yeast superoxide, PERK inhibitor, Rce1 inh, NALP1 yeast inh)
Cc1ccc(F)cc1S(=O)(=O)NCc1ccc(N2CCN(C)CC2)cc1	NALP1 yeast inh 31
CCCn1c(Nc2nc3ccccc3n2C)nc2ccccc21	NALP1 yeast inh 30.2
Oc1c(N=NC(=S)Nc2ccccc2F)c2ccccc2n1Cc1ccccc1Cl	Rce1 inh active
C[C@H](CO)N1C[C@H](C)[C@H](CN(C)C(=O)Nc2ccccc2F)OCc2cnnn2CCCC1=O	none (no result: NLRP3 yeast inh, Yeast superoxide, PERK inhibitor, Rce1 inh, NALP1 yeast inh)
Cc1[nH]c2ccccc2c1/C=C/c1cc[n+](C)cc1	V-ATPase pH 13.0 (no result: NLRP3 yeast inh, Yeast superoxide, Rce1 inh)
O=C(/C=C/Nc1cccc(F)c1)c1ccco1	none
CCCN(CCC)CCNC(=O)c1cc2c(-c3ccc(Cl)cc3)nn(C)c2s1	Rce1 inh active (no result: PERK inhibitor)
COc1ccc(NC(=O)COc2nc(N(C)C)nc(N(C)C)n2)cc1	NALP1 yeast inh 28
CS(=O)(=O)N1CCC(Oc2ccccc2C(=O)N2CCCCC2CO)CC1 (stereo unspecified)	none
CC(OC(=O)/C=C/c1ccco1)C(=O)NC1CCCCC1 (stereo unspecified)	none (no result: NLRP3 yeast inh, Yeast superoxide, PERK inhibitor, Rce1 inh, NALP1 yeast inh)
CCCCNC(=O)c1ccc(C)c(NC(=O)C2=C(C)OCCS2)c1	none (no result: PERK inhibitor)
CC1C(=O)N(Cc2cn(CCC3OCCCO3)nn2)CCS(=O)(=O)N1Cc1ccc(-c2ccc(Cl)cc2)cc1 (stereo unspecified)	none (no result: NLRP3 yeast inh, Yeast superoxide, PERK inhibitor, Rce1 inh, NALP1 yeast inh)
CCCCCCCCCCCC1N=C(N)NC(CCCO)=C1C(=O)OC (stereo unspecified)	none (no result: NLRP3 yeast inh, Yeast superoxide, PERK inhibitor, Rce1 inh, NALP1 yeast inh)
COc1ccc(CN(C)CCCn2cnc3c(SC)ncnc32)cc1OC	none (no result: NLRP3 yeast inh, Yeast superoxide, PERK inhibitor, Rce1 inh, NALP1 yeast inh)

Bioassay records as filed in PubChem.
